Laboratory results from PubChem BioAssay (NCI).
The panel holds about 83,000 compounds, 20% with a hit somewhere; the sample as a whole holds those more often.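 The endpoint reported here, percent growth, reads 100 for growth as untreated, 0 for no net growth and -100 for all cells dead.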 A number with no mark means an inactive call. The source made the active and inactive calls. How the source made its calls: active means growth percent below 10; inactive means the rest.

Experiments:
Assay in all cases: NCI-60 one-dose screen, 48 h (100 = growth as untreated, 0 = no growth, -100 = all killed)
Details in all cases: 10 µM unless noted
DU-145 prostate = system: DU-145 prostate
K-562 leukemia = system: K-562 leukemia
MALME-3M melanoma = system: MALME-3M melanoma
MDA-MB-231 breast = system: MDA-MB-231 breast
RXF 393 renal = system: RXF 393 renal
SF-268 CNS = system: SF-268 CNS
SF-295 CNS = system: SF-295 CNS
SF-539 CNS = system: SF-539 CNS
UACC-257 melanoma = system: UACC-257 melanoma
M14 melanoma = system: M14 melanoma
HCT-15 colon = system: HCT-15 colon
HT29 colon = system: HT29 colon
SNB-75 CNS = system: SNB-75 CNS
SNB-19 CNS = system: SNB-19 CNS
U251 CNS = system: U251 CNS
PC-3 prostate = system: PC-3 prostate
SK-MEL-5 melanoma = system: SK-MEL-5 melanoma
UACC-62 melanoma = system: UACC-62 melanoma
LOX IMVI melanoma = system: LOX IMVI melanoma
SK-MEL-28 melanoma = system: SK-MEL-28 melanoma

Structure (SMILES)	growth (DU-145 prostate)	growth (K-562 leukemia)	growth (MALME-3M melanoma) [%]	growth (MDA-MB-231 breast)	growth (RXF 393 renal)	growth (SF-268 CNS) [%]	growth (SF-295 CNS)	growth (SF-539 CNS)	growth (UACC-257 melanoma) [%]	growth (M14 melanoma)	growth (HCT-15 colon)	growth (HT29 colon)	growth (SNB-75 CNS)	growth (SNB-19 CNS) [%]	growth (U251 CNS)	growth (PC-3 prostate) [%]	growth (SK-MEL-5 melanoma)	growth (UACC-62 melanoma)	growth (LOX IMVI melanoma)	growth (SK-MEL-28 melanoma)
COc1cc(NS(C)(=O)=O)ccc1Cc1c2ccccc2nc2ccccc12	11%	18.2%	14.8	53.2%	-13.4% (active)	22.4	3.77% (active)	-28.5% (active)	25	10%	18.3%	8.23% (active)	21.4%	25.9	18.7%	55.2	8.33% (active)	26.1%	-26.2% (active)	50.7%
Nc1ncc(-c2ccc3ncnc(Nc4ccc(F)c(Cl)c4)c3c2)cn1	43.3%	55.5%	36.3	54.4%	32.9%	54.9	16.2%	55.4%	101	87.5%	45.9%	32.8%	-12.6% (active)	90.5	-14.8% (active)	64.5	95.8%	103%	35.6%	–
COc1ccccc1N1CCN(CCCOc2ccc(OCCCN3CCN(c4ccccc4OC)CC3)c(C(=O)c3cc(OC)c(OC)c(OC)c3)c2)CC1	105%	67.6%	113	113%	126%	110	109%	107%	107	108%	140%	101%	120%	102	118%	95.9	87.6%	109%	116%	115%
COc1cc(NC(C)CCCN2C(=O)c3ccccc3C2=O)c2nccc(C)c2c1OC (configuration not stated)	124%	60.9%	81.2	84.7%	106%	104	119%	119%	106	135%	102%	107%	102%	109	101%	58.6	69.5%	84%	82.8%	–
CCN(CC)CCN1C(=O)c2c(c3c4ccccc4[nH]c3c3[nH]c4ccccc4c23)C1=O	105%	17.8%	86.1	83.8%	83.6%	87.3	84.7%	88.8%	105	79.5%	59.4%	46.5%	80%	80.3	87.9%	82.5	94.3%	87.2%	82.3%	–
O=C(NCCNc1nccc(-c2c(-c3cccc(O)c3)nc3sccn23)n1)Nc1cccc(C(F)(F)F)c1	89%	70.6%	23.6	37.7%	26.3%	26.2	75.5%	98.5%	25.3	-21.7% (active)	84.7%	38.9%	66.2%	89.5	81.6%	26.7	53.5%	29.4%	64.5%	48.8%
CCNc1cc(S(=O)(=O)O)ccc1C	108%	102%	106	102%	110%	113	101%	102%	83.2	106%	105%	102%	99.4%	104	98.3%	90.5	102%	105%	97.2%	108%
CCOC(=O)NNc1nncc2ccccc12	115%	81.9%	99.5	101%	109%	107	103%	108%	93.3	108%	101%	104%	120%	99.2	97.2%	97.7	105%	101%	90.8%	122%
CCCCOc1c(N)cc(Cl)cc1C(=O)OCCN(CC)CC	116%	83.9%	102	101%	125%	98.6	101%	104%	78.3	107%	111%	74.8%	101%	101	90.1%	80.9	102%	96.7%	103%	114%
COc1cc(Br)c(-c2nc(-c3ccccc3)c(-c3ccccc3)n2Cc2ccccc2)cc1OC	72.6%	31.5%	57.8	71.2%	72.2%	67.9	34.5%	76%	59.2	53.1%	47.4%	32.3%	86.7%	67.2	64.1%	29.7	54%	53.1%	61.3%	91.1%
Oc1ccc(Cl)cc1Sc1cc(Cl)ccc1O	98.9%	93.3%	86.2	96.4%	62%	87.8	108%	97.6%	94.7	95.8%	92.9%	102%	63.4%	95.1	93.9%	89.6	-14.2% (active)	58.8%	88.1%	52.5%
COc1ccc(-c2nnc(SCC(=O)N3CCN(c4cc5c(cc4F)c(=O)c(C(=O)O)cn5C4CC4)CC3)o2)cc1OC	99.3%	74.5%	101	110%	118%	104	89.1%	96.5%	101	76.2%	93.6%	94.6%	98.4%	97.4	98.4%	59.2	99.7%	97.7%	81.6%	95.2%
CC(=O)N1N=C2N(Cc3ccccc3)C(=O)c3c(sc4c3CCCC4)N2C1c1cn(-c2ccccc2)nc1-c1ccc(Cl)cc1 (configuration not stated)	112%	93.4%	99.9	99.1%	101%	100	109%	92.6%	113	100%	96.9%	107%	99.3%	94.2	87.2%	92.6	102%	95.5%	92.9%	104%
CC(C)NCC(O)COc1ccc(CC(N)=O)cc1 (configuration not stated)	109%	96.6%	98.4	103%	111%	112	95.8%	109%	104	98.3%	99.3%	103%	99%	106	101%	92.5	94.9%	107%	98.1%	103%
CC(CCC(=O)O)[C@H]1CCC2C3C(=O)C[C@@H]4CC(=O)CC[C@]4(C)C3CC(=O)[C@@]21C (some centres not stated)	114%	94.2%	97.5	90.7%	110%	110	92.9%	111%	112	110%	105%	117%	110%	101	95%	92.8	105%	93.2%	92.5%	119%
Nc1nc(-c2cc3c(cc2Cl)NC(=O)/C3=C/c2ccc(Cl)cc2)cs1	64.6%	5.83% (active)	56.2	2.9% (active)	51.6%	44.7	60.5%	62.3%	73.5	28.7%	49.6%	35.6%	49.1%	31.2	21.8%	32.6	6.5% (active)	36%	12.6%	45.4%

Structure (SMILES)	growth (DU-145 prostate)	growth (K-562 leukemia)	growth (MALME-3M melanoma) [%]	growth (MDA-MB-231 breast)	growth (RXF 393 renal)	growth (SF-268 CNS) [%]	growth (SF-295 CNS)	growth (SF-539 CNS)	growth (UACC-257 melanoma) [%]	growth (M14 melanoma)	growth (HCT-15 colon)	growth (HT29 colon)	growth (SNB-75 CNS)	growth (SNB-19 CNS) [%]	growth (U251 CNS)	growth (PC-3 prostate) [%]	growth (SK-MEL-5 melanoma)	growth (UACC-62 melanoma)	growth (LOX IMVI melanoma)	growth (SK-MEL-28 melanoma)
CC(C)C1(C(C)C)NC(=O)NC1=O	93.7%	108%	163	109%	107%	94	99.4%	91.6%	106	110%	110%	103%	94.5%	101	103%	93.3	91.5%	106%	102%	95.9%
CC(=S)Nc1ccccc1	103%	101%	89	95.5%	107%	107	105%	102%	82.7	96.6%	99.4%	94.3%	87.3%	97.8	96.2%	84.9	98%	96.8%	91.2%	112%
Nc1ncc(-c2ccc3ncnc(Nc4cncc(Cl)c4)c3c2)cn1	49.7%	82.9%	38.7	66.5%	60.3%	68.2	77.2%	78.1%	82.9	77.9%	73.2%	68.6%	31.4%	76.7	73.3%	48.8	66.4%	56.9%	61.5%	69.5%
COc1cccc(C2CC(c3cc(OC)c(OC)c(OC)c3)=NN2)c1 (configuration not stated)	104%	14.5%	91.6	98%	83.8%	93	81.8%	92.2%	99.4	83%	67.3%	37.1%	74.4%	77.2	85.6%	69.1	83.7%	82.4%	61%	101%
CC(Cl)(CCl)CS(=O)(=O)c1ccc(Cl)cc1 (configuration not stated)	108%	105%	114	96.5%	93.1%	101	100%	107%	86.7	104%	105%	103%	103%	101	94.4%	97.7	100%	99.8%	101%	117%
COc1ccc(C(=O)NC(=O)Nc2ccc3c(c2)NC(=O)/C3=C\c2[nH]c(C)c(C(=O)O)c2C)cc1	71.1%	79.3%	41.9	86.8%	49.1%	61.4	105%	72.9%	107	90.5%	93.5%	45.1%	73.7%	80.3	52.9%	86.1	87.1%	91.3%	82.5%	102%
CN(C)CCNc1nc2ccccc2c2c(=O)c3ccccc3sc12	8.96% (active)	-35.1% (active)	12.2	-11.6% (active)	6.42% (active)	26.3	0.247% (active)	36.7%	28.8	-54.7% (active)	8.83% (active)	-0.107% (active)	30.6%	47.6	17.8%	21	-83.1% (active)	-33% (active)	-91.6% (active)	-25.3% (active)
Cc1c(C(C)(C)C)cc(C(C)(C)C)c2c1CN(C)CO2	112%	99.4%	95.5	110%	122%	103	103%	103%	99.5	118%	108%	105%	102%	112	109%	110	127%	114%	106%	102%
O=C(Nc1ccc(-n2cc(-c3ccncc3)c(-c3ccc(O)c(Cl)c3)n2)cc1)c1ccc(Cl)c(C(F)(F)F)c1	35.3%	5.88% (active)	25	-29.1% (active)	-81.6% (active)	38	-2.61% (active)	2.46% (active)	60.9	-16.2% (active)	7.89% (active)	-33.9% (active)	59.7%	40.2	15.7%	14.4	-46.7% (active)	71.2%	-47.6% (active)	44.3%
COc1cc(-c2nc3ccccc3s2)ccc1OCc1nc2n(n1)S(=O)(=O)c1ccccc1N2C	87.7%	71.1%	39.4	84.6%	58.3%	94.4	61.3%	52.4%	104	76.8%	91.5%	100%	41%	91	73.2%	80.8	82.1%	103%	72.3%	103%
CCc1c(C)c2cc3nc(NCc4ccccc4)oc3c(C)c2oc1=O	82.9%	89.5%	51.9	62.1%	53.9%	65.9	79.6%	33.5%	87.6	88.3%	74.7%	60.5%	36.2%	59.2	54.8%	73.3	75.9%	47.1%	80.4%	72.9%
CSc1ccc(C(=O)C[n+]2cccc(C)c2)cc1	109%	102%	96.6	107%	107%	99.4	98.4%	99.7%	98.2	103%	103%	99.8%	90.7%	97.8	101%	96	100%	95.1%	103%	105%
CCOc1ccc(NC2=C(Cl)C(=O)c3ccccc3C2=O)cc1	102%	-2.3% (active)	108	80.2%	105%	94.2	94.3%	90.9%	97.6	68%	-79.9% (active)	98.2%	81.3%	62	56.9%	72.1	81.4%	78.6%	-89.7% (active)	46.9%
Cc1[nH]c2ccc(F)cc2c1CCNC(=O)C1CCN(C(=O)c2ccc(-c3ccccc3)cc2)CC1	68.8%	17.3%	63.6	62.7%	54.5%	60.4	37.6%	66.8%	58.1	40.8%	35.2%	5.89% (active)	49.1%	65.3	48.7%	23.2	27.4%	55%	48.8%	67.7%
COc1cc2ncn3c(=O)c4c5c(sc4nc3c2cc1OC)CCCCC5	111%	97.3%	93.7	91.7%	105%	93.7	105%	100%	105	106%	107%	112%	73.2%	102	102%	90.9	94.9%	93.7%	88.2%	107%
